Where “and” joins values, the source holds several entries; their conditions need not be identical. Equal values may be shown once. Records with an inconclusive call do not appear. Where a call stands in place of a potency, no number is given. Some structures have more than one record in an assay (separate samples or runs), and their calls can disagree. Calls of active or inactive are those of the source. Unless noted, calls follow the shape of the dose curve; as a rule, active = well fitted curve in the direction sought with a large enough effect; inconclusive = small, poorly fitted or top-dose-only effect, or another doubt; inactive = no such curve, though single readings can be large; an effect the other way counts as inactive or inconclusive.
How the values were obtained:
[1] = qHTS assay for small molecule agonists of the antioxidant response element (ARE) signaling pathway (AID 651741; active = well fitted activation curve with a large enough effect in the signal ratio; the % refers to the signal ratio; also: potency is read from the fitted curve at half-maximal effect)
Summary of the method: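 Reporter: beta-lactamase under ARE, stably in HepG2. Exposure: 16 h, 37 C, compounds delivered in DMSO by pin tool after 5 h cell preincubation. Readout: FRET substrate fluorescence after 2 h at RT.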

[2] = qHTS assay for small molecule activators of the p53 signaling pathway (AID 651743; active = well fitted activation curve with a large enough effect in the signal ratio, not every such curve was filed as active; the % refers to the signal ratio; also: series mostly up to about 92 µM); conditions: HCT-116 p53RE-bla, beta-lactamase FRET ratio, 16 h; activation: stronger effect = higher value
Summary of the method: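 Agonist-mode quantitative HTS in HCT-116 cells carrying a p53-response-element beta-lactamase reporter; 16 h compound treatment at 37 C, then FRET substrate loading for 2 h at room temperature and fluorescence read.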

[3] = qHTS assay for small molecule activators of the nuclear factor-kappa B (NF-kB) signaling pathway (AID 651749; active = well fitted activation curve with a large enough effect in the signal ratio; the % refers to the signal ratio; also: series mostly up to about 77 µM); conditions: NF-kB-bla ME-180 cells, beta-lactamase FRET ratio, 16 h; stronger effect = higher value
Summary of the method: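 Human ME-180 cervical cells with an NF-kB-bla construct; compounds added via 23 nL pin transfer, DMSO as vehicle; incubation 16 hr. Reporter activity measured by FRET disruption.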

[4] = qHTS assay for small molecule disruptors of the mitochondrial membrane potential - 1 hr assay (AID 651754; calls by dose curve; also: nearly all actives have a fitted effect of over 35% in size; also: potency is read from the fitted curve at half-maximal effect)
Summary of the method: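 Loss of mitochondrial potential shifts the cationic dye from red mitochondrial aggregates to green cytoplasmic monomers. Cells (HepG2) are treated with compound for 1 hr before a 30 min dye incubation at 37C.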

[5] = qHTS assay for small molecule disruptors of the mitochondrial membrane potential - 5 hr assay (AID 651755; calls by dose curve; also: nearly all actives have a fitted effect of over 40% in size; also: potency is read from the fitted curve at half-maximal effect)
Summary of the method: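 Seed HepG2 overnight, add compound, incubate 5 hr at 37C and 5% CO2, stain 30 min with Mito-MPS, then measure monomer (490/535 nm) and aggregate (540/590 nm) fluorescence.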

[6] = target: Tumor necrosis factor (Homo sapiens) (UniProt P01375); experiment: qHTS assay to identify small molecules that stimulate Tumor Necrosis Factor-alpha (TNF-alpha) secretion (AID 651757; active = well fitted curve in the direction sought with a large enough effect in the signal ratio; the % refers to the signal ratio)
Summary of the method: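 Human monocytic THP-1 cells are plated, treated with compound and held at 37 C for 17 hrs. Labeled anti-TNF-alpha antibody mixture is then added; after 3 hr at room temperature, TR-FRET signal reports secreted TNF-alpha.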

[7] = qHTS assay for environmental chemicals that activate the Aryl hydrocarbon Receptor (AhR) signaling pathway (AID 651777); conditions: 1A2-DRE human hepatoma cells, luciferase, 24 h; activation: stronger effect = higher value; also: nearly all actives have a fitted effect of over 15% in size; also: potency is read from the fitted curve at half-maximal effect
Summary of the method: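 Induction of CYP1A2 transcription through AhR is detected by luciferase in 1A2-DRE hepatoma cells. Compounds or DMSO act for 24 hr at 37 C before a 30 min One-Glo step at room temperature.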

[8] = target: Peroxisome proliferator-activated receptor alpha (Homo sapiens) (UniProt Q07869); experiment: qHTS assay for small molecule agonists of the peroxisome proliferator-activated receptor alpha (PPARalpha) signaling pathway (AID 651778); conditions: PathHunter PPARalpha complementation, chemiluminescence, 6 h; stronger effect = higher value
Summary of the method: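 Cells plated at 2,000/well and held overnight at 37 C, 5% CO2, then compound added by pin tool for 6 hr; after PathHunter detection reagent and 60 min at room temperature, chemiluminescence from enzyme complementation was read.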

[9] = target: Nuclear receptor ROR-gamma (Homo sapiens) (UniProt P51449); experiment: qHTS assay for small molecule antagonists of the retinoid-related orphan receptor gamma (ROR-gamma) signaling pathway (AID 651802);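 also: CHO cells with doxycycline-induced ROR-gamma expression; series mostly up to about 92 µM; nearly all actives have a fitted effect of over 60% in size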
Summary of the method: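 Steps: cells dispensed; compound or DMSO transferred by pin tool; doxycycline added to induce the ROR response element-driven luciferase; plates held 16hr at 37C; ONE-Glo added and luminescence measured.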

[10] = qHTS assay for small molecule agonists of the antioxidant response element (ARE) signaling pathway measured by Nrf2-dependant transcriptional activity (AID 720636; active = well fitted curve in the direction sought with a large enough effect in the repeat runs; an effect the other way counts as inactive or inconclusive;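 also: HepG2 cells with an ARE-driven luciferase reporter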)
Summary of the method: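 We exposed ARE-luc HepG2 cells, seeded in assay medium with 1% dialyzed FBS and allowed 6 hr to adhere, to test compounds overnight (16 hr, 37 C) before measuring luciferase with ONE-Glo.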

[11] = qHTS assay for small molecule antagonists of the retinoid-related orphan receptor gamma (ROR-gamma) signaling pathway - cell viability counter screen (AID 720652; active = well fitted curve in the direction sought with a large enough effect in the repeat runs; an effect the other way counts as inactive or inconclusive;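 also: CHO reporter cells with doxycycline-induced ROR-gamma expression; series mostly up to about 92 µM; compound exposure lasted 16 hr before ATP read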)
Summary of the method: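 Steps: seed CHO cells bearing TET-inducible ROR and ROR response element-luciferase; rest 5 hr at 37 C; add compound, then doxycycline; incubate 16 hr; add CellTiter-Glo and read luminescence as ATP-based viability.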

[12] = qHTS of Trypanosoma Brucei Inhibitors: LOPAC Validation (AID 624147)
Summary of the method: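 In this concentration-response screen, enzyme-free wells defined baseline while DMSO plates tracked drift. Each reaction combined TbPYK, substrate, compound and 130 uM ADP for 45 min at room temperature. Kinase-Glo Plus luminescence gave the signal.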

[13] = target: Glucagon-like peptide 1 receptor (Homo sapiens) (UniProt P43220); experiment: qHTS of GLP-1 Receptor Agonists: LOPAC Validation (AID 624148);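 also: higher luminescence signal means agonism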
Summary of the method: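 HEK293 cells stably co-expressing a cAMP-responsive luciferase reporter and a hypersensitive GLP-1R were plated 12 h at 37 °C and exposed to compounds for 4-6 hr at 37 °C, 5% CO2. Luminescence was read 12 min after adding detection reagent.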

[14] = qHTS of Nrf2 Activators: LOPAC Validation (AID 624149)
Summary of the method: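 Cells (AREc32_Fluc) are plated at 1000 per well in OPTI-MEM containing 5% FBS and left overnight. Compounds are pinned in and incubated 24 hr at 37 deg C, and firefly luciferase is detected with Steady-Glo.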

[15] = HTS Assay for Allosteric Antagonists of the Human D2 Dopamine Receptor: Hit Validation in HTRF (AID 624455);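 also: stable D1 dopamine receptor cell line scored for blocking the D1 response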
Summary of the method: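 Inhibition of the D1-mediated response is measured by HTRF in cells that stably express the D1 dopamine receptor. Compounds reaching this step are hits from calcium-flux antagonism testing at EC80 dopamine in inducible Hek293 Trex D2 cells.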

[16] = qHTS for compounds that reverse cellular toxicity of Amyloid beta (A-beta) peptide in yeast: LOPAC Validation Assay (AID 720559)
Summary of the method: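 OD600 growth readout after 48 hr at 30 C; A-beta-toxic yeast plus pinned compounds in medium. Normalization: DMSO = negative, equimolar FeCl3 + clioquinol = positive.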

[17] = qHTS for Activators of Parkin Expression: LOPAC Validation Assay (NLuc Reporter) (AID 720572)
Summary of the method: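 Cells harboring the Parkin-promoter coincidence reporter were treated for 24 h at seven concentrations. NLuc output was measured sequentially after the FLuc channel and scaled between DMSO and positive control values.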

[18] = qHTS assay to identify small molecules that stimulate interleukin-8 (IL-8) secretion (AID 651758; active = well fitted activation curve with a large enough effect in the signal ratio; the % refers to the signal ratio; also: potency is read from the fitted curve at half-maximal effect)
Summary of the method: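 Quantitative HTS in THP-1 monocytic cells at 2000 cells per well, with 16 hrs compound incubation at 37 C. IL-8 in the medium was then quantified by HTRF immunoassay, read after 1-3 hrs at room temperature.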

Chain of Tumor necrosis factor (Homo sapiens) (P01375 whole entry, looked up): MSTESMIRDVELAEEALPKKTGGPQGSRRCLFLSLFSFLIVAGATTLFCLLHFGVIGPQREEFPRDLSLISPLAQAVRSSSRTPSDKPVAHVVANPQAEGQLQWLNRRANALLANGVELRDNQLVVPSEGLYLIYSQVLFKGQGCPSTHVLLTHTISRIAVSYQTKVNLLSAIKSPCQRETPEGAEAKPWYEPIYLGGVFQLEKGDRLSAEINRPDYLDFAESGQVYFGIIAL
Chain of Peroxisome proliferator-activated receptor alpha (Homo sapiens) (Q07869 whole entry, looked up): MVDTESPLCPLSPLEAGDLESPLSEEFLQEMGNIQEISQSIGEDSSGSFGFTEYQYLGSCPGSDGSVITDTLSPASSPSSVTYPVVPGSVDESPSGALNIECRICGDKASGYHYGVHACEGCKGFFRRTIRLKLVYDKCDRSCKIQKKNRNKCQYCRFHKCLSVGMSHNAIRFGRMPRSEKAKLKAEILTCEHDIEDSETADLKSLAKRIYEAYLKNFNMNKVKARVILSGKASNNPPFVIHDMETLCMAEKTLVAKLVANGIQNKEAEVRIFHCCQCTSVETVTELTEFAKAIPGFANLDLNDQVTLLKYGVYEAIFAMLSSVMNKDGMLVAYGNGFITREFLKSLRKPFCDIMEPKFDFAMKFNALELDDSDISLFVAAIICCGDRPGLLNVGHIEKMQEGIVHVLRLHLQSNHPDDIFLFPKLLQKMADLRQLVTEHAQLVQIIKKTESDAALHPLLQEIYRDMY
Chain of Nuclear receptor ROR-gamma (Homo sapiens) (P51449 whole entry, looked up): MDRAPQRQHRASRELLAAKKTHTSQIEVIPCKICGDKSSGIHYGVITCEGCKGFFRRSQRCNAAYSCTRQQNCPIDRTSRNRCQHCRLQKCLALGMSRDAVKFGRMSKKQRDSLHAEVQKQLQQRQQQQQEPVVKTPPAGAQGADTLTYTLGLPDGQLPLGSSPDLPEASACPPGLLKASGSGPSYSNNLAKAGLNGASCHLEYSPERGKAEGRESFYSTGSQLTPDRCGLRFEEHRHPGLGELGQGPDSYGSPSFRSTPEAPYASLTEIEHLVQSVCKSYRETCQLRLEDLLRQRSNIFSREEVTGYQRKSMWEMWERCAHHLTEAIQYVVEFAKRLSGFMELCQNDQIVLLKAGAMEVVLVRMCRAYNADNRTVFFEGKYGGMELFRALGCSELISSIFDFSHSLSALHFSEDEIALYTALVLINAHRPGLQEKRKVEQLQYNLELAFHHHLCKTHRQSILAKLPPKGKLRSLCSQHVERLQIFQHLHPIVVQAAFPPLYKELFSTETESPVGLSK
Chain of Glucagon-like peptide 1 receptor (Homo sapiens) (P43220 whole entry, looked up): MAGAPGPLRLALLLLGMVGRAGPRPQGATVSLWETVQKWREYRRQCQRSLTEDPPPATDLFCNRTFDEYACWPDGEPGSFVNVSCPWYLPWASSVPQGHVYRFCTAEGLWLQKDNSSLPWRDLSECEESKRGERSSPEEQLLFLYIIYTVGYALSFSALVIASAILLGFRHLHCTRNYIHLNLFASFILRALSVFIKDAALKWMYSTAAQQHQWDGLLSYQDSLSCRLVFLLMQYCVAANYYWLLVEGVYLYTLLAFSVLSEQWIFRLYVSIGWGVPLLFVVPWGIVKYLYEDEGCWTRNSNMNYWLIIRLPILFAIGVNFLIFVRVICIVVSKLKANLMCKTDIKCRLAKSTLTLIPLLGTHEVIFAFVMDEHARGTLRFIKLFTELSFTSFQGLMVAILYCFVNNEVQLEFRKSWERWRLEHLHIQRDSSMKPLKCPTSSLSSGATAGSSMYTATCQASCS

Row | Compound | Potency [1] | activation [2] | activation [3] | Potency [4] | Potency [5] | Potency [6] | activation [7] | max response [8] | Potency [9] | Potency [10] | outcome [11] | outcome [12] | outcome [13] | outcome [14] | outcome [15] | Potency [7] | outcome [16] | outcome [17] | Potency [18]
1 | C[C@H](CCC(=O)O)[C@H]1CC[C@H]2[C@@H]3[C@H](O)C[C@@H]4C[C@H](O)CC[C@]4(C)[C@H]3C[C@H](O)[C@]12C | inactive | -1.29% (inactive) | -0.745% (inactive) | inactive | inactive | inactive | -1.36% (inactive) | 0.161% (inactive) | inactive | inactive | inactive | – | – | – | – | – | – | – | –
2 | Oc1ccc(/C=C/c2cc(O)cc(O)c2)cc1 | 19.3 µM (active) and 37.6 µM (active) | 5.17% (inactive) and 7.3% (inactive) | 5.67% (inactive) | 1.88 µM (active) | 5.31 µM (active) | – | – | -3.92% (inactive) and -4.52% (inactive) | inactive | – | inactive | inactive | inactive | inactive | inactive | 25.1 µM (active) | inactive | inactive | –
3 | Nc1ncnc2c1ncn2[C@H]1CC[C@@H](CO)O1 | inactive | -6.3% (inactive) and -2.15% (inactive) | -1.92% (inactive) | inactive | inactive | inactive | 3.83% (inactive) and -0.699% (inactive) | -1.88% (inactive) and -2.98% (inactive) | inactive | inactive | inactive | – | – | – | – | – | – | – | inactive
4 | CCCCO | inactive | 0.244% (inactive) and -1.87% (inactive) | – | inactive | inactive | inactive | -0.013% (inactive) and -0.728% (inactive) | -5.14% (inactive) and -4.07% (inactive) | – | inactive | inactive | – | – | – | – | – | – | – | inactive
5 | Cc1ncc[nH]1 | inactive | -3.81% (inactive) | 0.166% (inactive) | inactive | inactive | inactive | 0.165% (inactive) | -1.93% (inactive) | inactive | inactive | inactive | – | – | – | – | – | – | – | inactive
6 | OCCOCCOCCO | inactive | 1.43% (inactive) and -1.5% (inactive) | -1.02% (inactive) and -0.204% (inactive) | – | – | – | – | 0.91% (inactive) and -3.36% (inactive) | – | inactive | – | – | – | – | – | – | – | – | –
7 | CC1=CCC2CC1C2(C)C (stereo not given) | inactive | -1.57% (inactive) | -0.174% (inactive) | inactive | inactive | inactive | 1.2% (inactive) | -6.44% (inactive) | inactive | inactive | inactive | – | – | – | – | – | – | – | inactive
8 | C=C(C)C1CC=C(C)CC1 (stereo not given) | inactive and 1.12 mM (active) | -4.46% (inactive) | -0.265% (inactive) and 0.532% (inactive) | – | – | – | -2.32% (inactive) and -0.122% (inactive) | -1.15% (inactive) and 0.153% (inactive) | – | inactive | – | – | – | – | – | – | – | – | –
9 | OB(O)O | inactive | -0.565% (inactive) and -2.3% (inactive) | – | inactive | inactive | inactive | 0.198% (inactive) and -2.21% (inactive) | -2.01% (inactive) and 0.448% (inactive) | inactive | inactive | inactive | – | – | – | – | – | – | – | inactive
10 | Oc1cccc(O)c1O | 5.96 µM (active) | 2.6% (inactive) | 2.45% (inactive) | – | inactive | – | -0.8% (inactive) | 0.0177% (inactive) | inactive | inactive | inactive | – | – | – | – | – | – | – | 75 µM (active)
11 | OCl | inactive | -2.68% (inactive) | -0.921% (inactive) | inactive | inactive | inactive | 0.267% (inactive) | -2.41% (inactive) | inactive | inactive | inactive | – | – | – | – | – | – | – | –
12 | CC1=CC(=O)NS(=O)(=O)O1 | inactive | – | -0.0661% (inactive) and 0.935% (inactive) | inactive | inactive | inactive | -1.78% (inactive) and 1.57% (inactive) | -1.04% (inactive) and -0.299% (inactive) | inactive | inactive | inactive | – | – | – | – | – | – | – | –
